We go through eleven molecules from PubChem BioAssay (NCI).

SMILES strings stand for the structures. The panel holds about 83,000 compounds, 20% with a hit somewhere; the sample as a whole holds those more often.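 How to read the values: 0–100, growth inhibition (40 = 60% inhibited); 0, no net growth; -100 to 0, cell death (-40 = 40% of starting cells died; -100 = all dead).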 A number with no mark means an inactive call. The source made the active and inactive calls. Rule for the calls: active = growth percent below 10; inactive = the rest.

Some test systems named below: RPMI-8226 leukemia; OVCAR-8 ovarian; OVCAR-5 ovarian; OVCAR-4 ovarian; SK-OV-3 ovarian; IGROV1 ovarian; OVCAR-3 ovarian; HS 578T breast; NCI/ADR-RES ovarian; T-47D breast.
Common to all, as to test: NCI-60 one-dose screen, 48 h (100 = growth as untreated, 0 = no growth, -100 = all killed)
Holding throughout (conditions): 10 µM unless noted

Consider `COc1ccc(Cn2c(Br)c3c(c2Br)-c2nc(N)sc2CC3)cc1`, for which the growth in the assay with RPMI-8226 leukemia was 27.3%; in the assay on OVCAR-8 ovarian it was 41%; with OVCAR-5 ovarian it was 91.4%; with OVCAR-4 ovarian, 47.8%; in the assay with SK-OV-3 ovarian, 24%; in the assay with IGROV1 ovarian it was 34.7%. The growth with OVCAR-3 ovarian was 7.35% (active); with HS 578T breast, 34.1%; in the assay on NCI/ADR-RES ovarian it was 18.5%; in the assay with T-47D breast, 50.4%.

On to `COc1ccc(Br)c(/C=C2\SC(=Nc3ccc(O)cc3)NC2=O)c1`, for which the growth in the assay on RPMI-8226 leukemia is 51.7%; with OVCAR-8 ovarian, 98%; in the assay on OVCAR-5 ovarian it was 104%; in the assay with OVCAR-4 ovarian it was 83%; in the assay with SK-OV-3 ovarian, 89.9%; in the assay on IGROV1 ovarian, 94.3%. In addition, the growth in the assay with OVCAR-3 ovarian is 102%; with HS 578T breast, 86.5%; in the assay with NCI/ADR-RES ovarian it was 106%; with T-47D breast, 68.5%.

For `COc1cc(NC(=O)CCSc2nc3ccccc3c(=O)n2CCc2ccccn2)cc(OC)c1OC`, the growth with RPMI-8226 leukemia was 79%; in the assay on OVCAR-8 ovarian it was 79.1%; in the assay on OVCAR-5 ovarian, 89.4%; in the assay on OVCAR-4 ovarian it was 46.6%; in the assay on SK-OV-3 ovarian, 78.9%; in the assay on IGROV1 ovarian it was 99.8%. In addition, the growth with OVCAR-3 ovarian was 110%; in the assay with HS 578T breast it was 89.2%; in the assay with NCI/ADR-RES ovarian, 89.4%; in the assay on T-47D breast, 69.7%.

As for `Cn1c(=O)n(C)c2cc(CNCCNc3ccnc4cc(Cl)ccc34)ccc21`, the growth in the assay with RPMI-8226 leukemia is 34.1%; with OVCAR-8 ovarian it was 66.6%; with OVCAR-5 ovarian it was 76.7%; in the assay with OVCAR-4 ovarian, 81.5%; in the assay on SK-OV-3 ovarian it was 86.2%; in the assay on IGROV1 ovarian it was 98.8%. The growth with OVCAR-3 ovarian is 89.3%; with HS 578T breast it was 77.6%; in the assay on NCI/ADR-RES ovarian it was 80.3%; in the assay with T-47D breast, 82.4%.

With `CCOC(=O)C1(Cc2ccccc2)CCN(Cc2cccc(OC)c2O)CC1`, the growth is 9.49% (active) in the assay on RPMI-8226 leukemia; 3.17% (active) in the assay on OVCAR-8 ovarian; 42.4% in the assay on OVCAR-5 ovarian; 17.2% in the assay on OVCAR-4 ovarian; 17.5% with SK-OV-3 ovarian; -8.64% (active) in the assay on IGROV1 ovarian. For the same molecule, the growth in the assay with OVCAR-3 ovarian is 22.8%; with HS 578T breast, 28.6%; in the assay on NCI/ADR-RES ovarian, 6.98% (active); with T-47D breast, 17.2%.

With `COc1cc(C#N)cc2[nH]c(=O)oc12`, the growth in the assay on RPMI-8226 leukemia is 107%; in the assay on OVCAR-8 ovarian it was 112%; in the assay on OVCAR-5 ovarian it was 98.8%; in the assay with OVCAR-4 ovarian, 96.9%; in the assay on SK-OV-3 ovarian, 113%; in the assay with IGROV1 ovarian it was 105%. Also, the growth with OVCAR-3 ovarian was 106%; in the assay with HS 578T breast, 99.1%; with NCI/ADR-RES ovarian, 99.6%; in the assay on T-47D breast it was 101%.

On to `O=C1NC(=O)C(=Cc2cn(Cc3cn(Cc4ccc(Cl)cc4Cl)nn3)c3ccccc23)C(=O)N1`, for which the growth is 83% with RPMI-8226 leukemia; 83% in the assay with OVCAR-8 ovarian; 50.8% with OVCAR-5 ovarian; 82.4% in the assay on OVCAR-4 ovarian; 69% in the assay with SK-OV-3 ovarian; 85.7% in the assay on IGROV1 ovarian. For the same molecule, the growth was 92.4% in the assay on OVCAR-3 ovarian, 87.5% in the assay with HS 578T breast, 96.9% in the assay on NCI/ADR-RES ovarian and 64.7% in the assay with T-47D breast.

For the molecule `O=C(NN1C(=O)CSC1c1ccc(Cl)cc1)c1[nH]c2ccc(F)cc2c1-c1ccccc1` (stereo not given), the growth with RPMI-8226 leukemia was 25%; with OVCAR-8 ovarian, 35.2%; with OVCAR-5 ovarian, 72%; with OVCAR-4 ovarian, 47.4%; in the assay on SK-OV-3 ovarian, 87.2%; in the assay on IGROV1 ovarian it was 36.8%. In addition, the growth in the assay with OVCAR-3 ovarian was 47.9%; in the assay on HS 578T breast it was 94.6%; in the assay on NCI/ADR-RES ovarian, 43.3%; in the assay on T-47D breast it was 52.1%.

In the case of `O=c1oc2ccc(-c3ccc(F)cc3F)cc2c(=O)n1-c1ccc(Cl)c(C(F)(F)F)c1`, the growth with RPMI-8226 leukemia is 3.09% (active); in the assay with OVCAR-8 ovarian it was 8.57% (active); in the assay on OVCAR-5 ovarian it was 74.8%; in the assay with OVCAR-4 ovarian, 21.6%; with SK-OV-3 ovarian, -9.2% (active); with IGROV1 ovarian, 35.3%. Moreover, the growth in the assay on OVCAR-3 ovarian is 7.34% (active); in the assay with HS 578T breast, 14.6%; in the assay on NCI/ADR-RES ovarian it was 6.43% (active); in the assay on T-47D breast, -11% (active).

For `Nc1ccc(-n2c(=O)oc3ccc(Cl)cc3c2=O)c(Cl)c1`, the growth in the assay on RPMI-8226 leukemia was -27.3% (active); in the assay with OVCAR-8 ovarian, -1.7% (active); in the assay on OVCAR-5 ovarian, 25.6%; in the assay on OVCAR-4 ovarian it was 18.2%; in the assay with SK-OV-3 ovarian it was 5.68% (active); in the assay with IGROV1 ovarian, 11.7%. In addition, the growth was 5.11% (active) with OVCAR-3 ovarian, -4.07% (active) in the assay on HS 578T breast, -1.91% (active) with NCI/ADR-RES ovarian and -8.23% (active) in the assay with T-47D breast.

Turning to `CN1C(=O)N(C)C2(c3ccccc3)OC(=S)NC12c1ccccc1` (stereo not given), the growth was 109% in the assay on RPMI-8226 leukemia; 100% in the assay on OVCAR-8 ovarian; 99.6% in the assay on OVCAR-5 ovarian; 96.1% in the assay with OVCAR-4 ovarian; 92% in the assay with SK-OV-3 ovarian; 103% with IGROV1 ovarian. In addition, the growth was 97.4% with OVCAR-3 ovarian, 108% in the assay with HS 578T breast, 108% in the assay with NCI/ADR-RES ovarian and 95.4% in the assay with T-47D breast.
